# Most compounds without a hit are left out; they make up all but 2.7% or so of the library.
# GLP-1R agonist = activates the human GLP-1 receptor. HEK293 GLP-1R CRE-luciferase, luminescence, 4-6 h; cells express a hypersensitive GLP-1R form. Potency, µM (top dose mostly 45.6 µM), for inactives: at the top dose activation, actives largely listed as activators. 380,000 compounds, 0.007% hits. AID 624172; note: % of control where 0% means no effect
# Target sequence (P43220 whole entry, looked up): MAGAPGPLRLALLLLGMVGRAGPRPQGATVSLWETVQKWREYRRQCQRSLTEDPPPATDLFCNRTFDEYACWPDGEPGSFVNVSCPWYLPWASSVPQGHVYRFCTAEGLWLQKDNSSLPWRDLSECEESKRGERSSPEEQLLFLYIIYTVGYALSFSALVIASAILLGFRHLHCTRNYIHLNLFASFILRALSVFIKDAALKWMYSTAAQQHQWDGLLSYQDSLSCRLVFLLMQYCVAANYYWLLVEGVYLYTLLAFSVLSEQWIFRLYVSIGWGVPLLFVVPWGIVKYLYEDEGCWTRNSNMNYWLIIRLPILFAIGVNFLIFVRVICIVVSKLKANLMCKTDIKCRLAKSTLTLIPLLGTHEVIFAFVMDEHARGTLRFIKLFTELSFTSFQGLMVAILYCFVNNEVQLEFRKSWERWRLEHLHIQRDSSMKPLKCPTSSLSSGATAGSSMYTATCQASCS
# IDH1 R132H inh = blocks human mutant IDH1 R132H enzyme. O75874. IDH1-R132H enzyme, NADPH consumption, diaphorase/resazurin fluorescence. Potency, µM (titrated, usually from 76.6 µM), for the others: at the top dose activity change, negative = inhibition, hits mostly inhibitors. 390,000 compounds, 0.093% hits. AID 602179; note: % is set by controls: 0 for no effect and ±100 for the full control effect; nearly all actives have a fitted effect of over 65% in size
#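 IDH1-R132H (0.5 ug/mL dispensed) in pH 7.5 Tris buffer was preincubated 30 min with compound, then given a substrate mix of 0.016 mM NADPH and 2 mM alpha-KG for 80 min at room temperature; remaining NADPH was read by diaphorase/resazurin fluorescence.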
# GLP1R inv ag = acts as inverse agonist at human GLP-1 receptor | P43220 | HEK293 GLP-1R CRE-luciferase, luminescence, 24 h; GLP-1R form is constitutively active | Potency, µM (top dose mostly 38.3 µM), without a hit: at the top dose activity change, negative = inhibition, hits mostly inhibitors | 410,000 compounds, 1.6% hits | AID 624417; note: % is set by controls: 0 for no effect and ±100 for the full control effect; nearly all actives have a fitted effect of over 55% in size
#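 HEK293 cells stably co-expressing constitutively active GLP-1R and a cAMP-responsive luciferase reporter were seeded in DMEM with 10% Nu serum, given compounds after 12 h, and incubated 24 h at 37 deg C. Luminescence was then read.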
# GLP1R cytotox = cytotoxic in the GLP-1 receptor inverse agonist counter-screen; 410,000 compounds, 0.13% hits; HEK293 cAMP-luciferase reporter cells, luminescence, 24 h; Potency, µM (top dose mostly 38.3 µM), inactives show at the highest dose activity change, negative = inhibition, most hits filed as inhibitors; AID 624418;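 note: loss of luciferase light is scored as toxicity; % is set by controls: 0 for no effect and ±100 for the full control effect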
#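 1536-well qHTS counterscreen of the MLSMR; 200 cells/uL, 12 h pre-incubation, 23 nL cpd, 24 h at 37 deg C 5% CO2, luciferase detection reagent, 12 min RT, luminescence. Inhibition = undesired.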
# rTrxR1 inhibitor = blocks rat thioredoxin reductase 1; O89049; recombinant rTrxR1, NADPH fluorescence consumption, selenite substrate; Potency, µM (series often up to 114 µM), without a hit: at the highest dose activity change, negative = inhibition, actives largely listed as inhibitors; 390,000 compounds, 1% hits; note: % is set by controls: 0 for no effect and ±100 for the full control effect; nearly all actives have a fitted effect of over 65% in size
#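 Rat TrxR1 (90 nM in the dispensed reagent) was pre-reduced with 400 uM NADPH for 5 min at room temperature, then incubated with compound for 15 min. After 400 uM selenite was added, NADPH fluorescence (Ex 340/Em 450 nm) was followed for 8 min.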
# TrxR1 substrate = rat thioredoxin reductase 1 substrate activity. O89049. purified TrxR1 substrate turnover, NADPH consumption readout. Potency, µM (doses to about 114 µM), for inactives: at the top dose activity change, negative = substrate turnover. 390,000 compounds, 0.01% hits. AID 588456; note: % is set by controls: 0 for no effect and ±100 for the full control effect; nearly all actives have a fitted effect of over 50% in size
#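 Rat TrxR1, dispensed at 90 nM, was prereduced with 400 uM NADPH (final) for 5 min at ~22 deg C, then incubated with compound 15 min before 400 uM selenite. A first-read NADPH fluorescence drop versus no-compound background flagged substrates.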
# * hit, by the source's call; ? = inconclusive; nt = not tested or not shown; [ ] = dose if it differs, or a comment. Calls come from the whole dose curve; as a rule, active = well fitted curve in the direction sought with a large enough effect; inconclusive = small, poorly fitted or top-dose-only effect, or another doubt; inactive = no such curve, though single readings can be large; an effect the other way counts as inactive or inconclusive. Potency is the fitted concentration of half-maximal effect.
SMILES,GLP-1R agonist,IDH1 R132H inh,GLP1R inv ag,GLP1R cytotox,rTrxR1 inhibitor,TrxR1 substrate
Cc1ccc(N(CC(=O)N2CCc3ccccc32)S(=O)(=O)c2cccs2)cc1,0.4%,1.9%,10µM*,4.3%,-7.9%,0.1%
COc1cccc(CN(C)C(=O)c2cc(-c3cccs3)nc3ccccc23)c1,2.6%,3.1%,6.31µM*,?,2.1%,33.2%
CN(Cc1ccccc1)c1ccc(/C=C/c2sc3ccccc3[n+]2C)cc1,nt,nt,nt,nt,-2.5%,-6.0%
CCOc1ccc(NC(=O)CSc2nccn2C2CCCC2)cc1,nt,-13.3%,-14.5%,-0.5%,-12.4%[57.1 µM],-14.5%[57.1 µM]
O=C(NCC1CCCO1)c1ccc2c(c1)N(Cc1ccc(Cl)cc1)CCS2 (stereo unspecified),8.0%,6.2%,10µM*,-16.8%,nt,nt
COc1ccc(CNC(=O)CCc2nnc3n(CC(C)C)c(=O)c4ccccc4n23)cc1,nt,0.0%,1.5%,1.0%,20.5%,-0.2%
C/C=C1\COC(C(=O)NCCN2CCCC2)(C(F)(F)F)C=C1C=C1CCCCC1 (stereo unspecified),7.8%,-8.9%,?,?,6.6%,-1.6%
COc1ccccc1CCNC(=O)C(=O)NCC(c1cccs1)S(=O)(=O)c1ccc(F)cc1 (stereo unspecified),nt,0.0%,?,-6.1%,6.3%[57.1 µM],2.0%[57.1 µM]
COCCNC(=S)N(CCc1c(C)[nH]c2ccc(Cl)cc12)Cc1cccs1,9.4%,10.8%,2.51µM*,?,1.7%,3.4%
CC(=O)c1cccc(NC(=O)CSc2ccc(-c3ccco3)nn2)c1,11.2%,10.1%,2.6%,-18.5%,11.2µM*,-3.8%
CC1(C)CC(=O)C(C(C2=C(O)CC(C)(C)CC2=O)c2ccc(Br)s2)C(=O)C1 (stereo unspecified),-14.5%,3.9%,?,?,3.98µM*,-15.8%
C[C@@H]1CC=C[C@H]2[C@H]1C(=O)N(Cc1ccccc1)[C@H]2c1ccc(-c2ccc(N(C)C)cc2)cc1F,0.4%,0.0%,7.94µM*,2.9%,-24.4%,74.1%[57.1 µM]
c1ccc(CC[n+]2ccncc2)cc1,nt,nt,nt,nt,-23.7%,-0.7%
CCc1ccc(C(C)NC(=O)c2cc(C)oc2C)cc1 (stereo unspecified),-3.1%,4.0%,?,-1.6%,20µM*,-2.8%
COc1cc2c3cc1OCc1c(O)c(OC)cc4c1C(Cc1ccc(cc1)Oc1cc(ccc1O)CC3N(C)CC2)N(C)CC4 (stereo unspecified),nt,nt,nt,nt,10.1%,-3.4%
CCOC(=O)c1ccc(NC(=O)Cc2ccc(-n3c(CC)nc4cccnc43)cc2)cc1,nt,-0.7%,12.4%,-14.9%,1.6%,0.2%
COc1ccc(C(=O)N/N=C/c2ccc(N3CCOCC3)s2)cc1OC,13.9%,-13.6%,16.2%,-8.4%,-13.1%,-11.7%
Oc1ccc(COCc2ccccc2)c2cccnc12,0.3%,0.6%,10µM*,7.3%,-31.1%,7.6%[57.1 µM]
C1=C(c2ccccc2)CCN(c2nc3ccccc3n3cnnc23)C1,17.1%,6.1%,19.3%,-14.0%,3.98µM*,13.6%
CCCCCCCCCC[n+]1ccc(/C=C/c2ccc(N(C)C)cc2)c2ccccc21,nt,nt,nt,nt,?,-14.3%
COc1ccc2c(c1)CCc1c(C(=O)NCCCn3ccnc3)noc1-2,8.5%,5.2%,-1.2%,-4.4%,15.8µM*,1.7%
O=C(Cn1c(=O)c(C(F)(F)F)nc2ccccc21)Nc1ccc(Br)cc1F,nt,0.0%,7.7%,2.1%,17.1%[57.1 µM],2.7%[57.1 µM]
O=C(Nc1ccc(OC(F)(F)F)cc1)Nc1cccc([N+](=O)[O-])c1,-14.8%,7.2%,2.51µM*,5.62µM*,-5.0%,-8.1%
Cc1cc(C)cc(NC(=O)N2CCN(C)c3ncccc32)c1,0.0%,1.8%,8.0%,-7.4%,9.6%,8.2%
COC(=O)c1ccccc1NC(=O)c1cc(-c2ccc(Cl)cc2)on1,nt,-24.3%,15.0%,-1.7%,8.8%,-1.4%
SMILES,GLP-1R agonist,IDH1 R132H inh,GLP1R inv ag,GLP1R cytotox,rTrxR1 inhibitor,TrxR1 substrate
O=C(Cn1ncc2c([nH]c3ccccc32)c1=O)Nc1cccc(C(F)(F)F)c1,nt,11.7%,9.9%,16.5%,16.3%,4.7%
CCOc1ccccc1OCC(=O)Nc1cccc(S(=O)(=O)N2CCCCCC2)c1,1.9%,3.8%,?,3.0%,-1.6%,-6.4%
CCCCC1=CC2=C(c3ccco3)C(=O)C(C)(OC(=O)c3ccc(OC)cc3)C(=O)C2=CN1CC(C)C (stereo unspecified),-6.4%,6.8%,10.7%,4.0%,44.7µM*,3.7%
CCn1cc(CN2CCC(C(=O)Nc3ccc(Oc4ccccc4)nc3)CC2)cn1,-15.3%,-3.9%,-10.7%,25.3%,7.1%,1.8%
O=C1COc2ccc(C(=O)NC3CC3)cc2N1,-12.9%,6.8%,0.3%[0.307 µM],-2.4%[0.307 µM],-11.3%,-11.9%
COC(=O)C1=C(C)N(Cc2ccco2)C(=O)/C1=C\c1ccc(N(C)C)cc1,0.0%,6.8%,23.2%,-3.9%,1.3%,-5.0%
CCN(CC(=O)Nc1ccccc1C(F)(F)F)C(=O)C1CSC2(C)CCC(=O)N12 (stereo unspecified),8.7%,6.3%,11.2µM*,-10.1%,20.4%[57.1 µM],2.5%
CC(C)CCNC(=O)C1(C)CCN1Cc1ccc2ccccc2c1 (stereo unspecified),7.9%,nt,10µM*,0.1%,nt,nt
COC(=O)c1ccc(NC(=O)CN(Cc2ccccc2)S(=O)(=O)c2ccc(C)cc2)cc1,nt,0.0%,10µM*,2.3%,25.4%,2.9%
O=c1c(Cl)cc(Cl)nn1-c1ccccc1,3.3%,11.1%,?,?,25.1µM*,-5.4%
CC(C)(C)c1cc(NC(=O)COc2ccc(Br)cc2)n(-c2ccccc2)n1,4.8%,6.3%,8.91µM*,-14.5%,16.2%,-0.6%
CC1CN(Cc2ccccc2)c2ccccc2NC1=S (stereo unspecified),-3.2%,0.8%,11.2µM*,?,1.0%,-1.7%
O=C(CN1CCN(C(c2ccccc2)c2ccccc2)CC1)N1N=CCC1c1ccccc1 (stereo unspecified),8.7%,-1.0%,11.2µM*,-21.2%,7.6%[57.1 µM],3.0%[57.1 µM]
O=C(NCCO)c1ccc(Oc2ccc(C(F)(F)F)cc2[N+](=O)[O-])cc1,0.9%,10.4%,10.4%,11.7%,22.3%[11.4 µM],-22.9%[11.4 µM]
Cc1ccccc1CN1CCc2c(OCC(=O)N3CCCc4ccccc43)cccc2C1=O,-3.3%,-9.2%,10µM*,-16.2%,-7.8%,-15.9%
Cc1ccc(N/N=C/c2c(O)cc(C)oc2=O)cc1,-29.3%,4.4%,?,-16.6%,5.0%[57.1 µM],-7.2%[57.1 µM]
CC(=O)c1cccc(NC(=S)NC(=O)c2cncc(Br)c2)c1,-5.0%,-0.2%,6.4%,7.6%,22.4µM*,-8.6%
O=C1C=CC(=O)N1Cc1ccccc1,-9.8%,-5.7%,-25.5%,-2.3%,0.398µM*,2.8%
Cc1ccc(S(=O)(=O)c2cn(Cc3ccccc3F)c3cc4c(cc3c2=O)OCO4)cc1,nt,-8.6%,10.0%,16.0%,9.9%,4.9%
COc1cc(N2C(=O)C=CC2=O)c(OC)cc1Cl,-1.5%,-2.5%,?,?,3.16µM*,-1.6%

# High-throughput results as filed in PubChem BioAssay.
